An excerpt weighted towards active compounds, which were near 11% of everything screened.
JMJD2A Tudor inh – inhibitors of human JMJD2A Tudor domain. AlphaScreen JMJD2A-Tudor / H3K4me3 peptide binding. Potency, µM (titrated, usually from 114 µM), most hits filed as inhibitors. hit rate 4.4% among 390,000. AID 504339; note: nearly all actives have a fitted effect of over 50% in size
L3MBTL1 inh – L3MBTL1 (human) inhibition | hit rate 0.66% among 230,000 | AID 485360 | AlphaScreen L3MBTL1–H3K9me1 peptide binding | Q9Y468 | Potency, µM (series often up to 57.1 µM), usual class: inhibitors; note: nearly all actives have a fitted effect of over 60% in size
Target sequence (Q9Y468 whole entry, looked up): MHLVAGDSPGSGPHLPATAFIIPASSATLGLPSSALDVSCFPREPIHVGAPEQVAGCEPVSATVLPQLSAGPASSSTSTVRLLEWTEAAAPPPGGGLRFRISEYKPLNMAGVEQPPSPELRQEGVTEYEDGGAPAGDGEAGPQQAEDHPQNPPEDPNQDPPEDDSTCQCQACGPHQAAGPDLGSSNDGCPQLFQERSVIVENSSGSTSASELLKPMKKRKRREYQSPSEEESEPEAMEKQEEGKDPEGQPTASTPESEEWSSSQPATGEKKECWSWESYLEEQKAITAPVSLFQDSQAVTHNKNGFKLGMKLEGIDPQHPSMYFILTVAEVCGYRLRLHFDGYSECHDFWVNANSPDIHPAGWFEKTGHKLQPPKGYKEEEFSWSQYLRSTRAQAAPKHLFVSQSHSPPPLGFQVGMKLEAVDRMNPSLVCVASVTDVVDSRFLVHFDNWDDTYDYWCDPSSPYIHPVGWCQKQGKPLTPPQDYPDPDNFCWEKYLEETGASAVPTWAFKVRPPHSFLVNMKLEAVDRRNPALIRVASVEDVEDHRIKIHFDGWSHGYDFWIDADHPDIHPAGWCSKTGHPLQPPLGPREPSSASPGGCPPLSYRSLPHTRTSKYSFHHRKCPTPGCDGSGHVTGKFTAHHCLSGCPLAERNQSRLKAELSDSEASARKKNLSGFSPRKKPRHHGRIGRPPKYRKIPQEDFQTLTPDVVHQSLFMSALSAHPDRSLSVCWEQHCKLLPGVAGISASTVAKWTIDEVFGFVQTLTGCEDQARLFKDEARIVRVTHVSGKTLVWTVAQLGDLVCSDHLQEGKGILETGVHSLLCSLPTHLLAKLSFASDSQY
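AlphaScreen assay: L3MBTL1 (50 nM final) was preincubated 30 min at room temperature with biotinylated H3(1-15)K9me1 peptide (75 nM final), then 30 min with library compounds; streptavidin donor and nickel chelate acceptor beads (10 ug/mL final) added, 30 min dark.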
HP1b binding inh – blocks HP1-beta chromodomain binding to methylated histone tails. P83916. AlphaScreen HP1-beta / biotin-H3K9me3 peptide binding. Potency, µM (titrated, usually from 114 µM), most hits filed as inhibitors. hit rate 0.56% among 390,000; note: nearly all actives have a fitted effect of over 70% in size
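Compound inhibition of the preformed complex between 50 nM HP1-beta and 50 nM biotinylated H3K9me3 peptide was read by AlphaScreen. Buffer was PBS pH 7.4 with 0.01% Tween-20. Incubations ran 30 min at room temperature, with 10 ug/mL donor/acceptor beads.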
BAZ2B block – inhibitors of human BAZ2B bromodomain | Potency, µM (titrated, usually from 114 µM), usual class: inhibitors | AID 504333 | hit rate 4.4% among 360,000 | Q9UIF8 | AlphaScreen BAZ2B-H3K14Ac peptide displacement; note: nearly all actives have a fitted effect of over 60% in size
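In this displacement format the biotinylated H3(5-23) peptide acetylated at Lys14 serves as ligand at 50 nM, with BAZ2B at 50 nM in PBS pH 7.4 containing 0.01% Tween-20. Donor and acceptor beads are 10 ug/mL final.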
G9a inh – G9a (human) methyltransferase inhibition | Q96KQ7 | G9a H3K9 monomethylation, AlphaScreen, 2 h | Potency, µM (top dose mostly 102 µM), hits mostly inhibitors | hit rate 8.8% among 350,000; note: nearly all actives have a fitted effect of over 75% in size
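G9a (20 nM) was preincubated 15 min with compound, then reacted 2 h at room temperature with 500 nM biotin-H3K9 peptide and 20 µM SAM. Monomethyl-H3K9 detected by AlphaScreen using anti-H3K9me1 antibody.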
A number is an active result; [ ] = dose if it differs, or a comment. Calls come from the whole dose curve; as a rule, active = well fitted inhibition curve with a large enough effect; inconclusive = small, poorly fitted or top-dose-only effect; inactive = no such curve, though single readings can be large or run the other way.

How did CCCCc1c(O)n(-c2ccccc2)[nH]c1=O do in these assays?
G9a inh: 11.2µM

How did COc1ccc(OC)c(-n2c(Cn3c(-c4ccccn4)nc4ccccc43)n[nH]c2=S)c1 do in these assays?
JMJD2A Tudor inh: 7.9µM; L3MBTL1 inh: inactive; HP1b binding inh: inconclusive; BAZ2B block: inconclusive; G9a inh: 2.5µM

Results for CCOc1ccc(CC(=O)Nc2c(C(=O)Nc3ccc(OC)cc3OC)oc3ccccc23)cc1 ?
JMJD2A Tudor inh: inactive; HP1b binding inh: inactive; BAZ2B block: inactive; G9a inh: inactive

What do the screens show for `Clc1ccccc1N1CCN(c2ncnc3c2c(-c2ccccc2)cn3-c2ccccc2)CC1`?
JMJD2A Tudor inh: inactive; HP1b binding inh: inactive; BAZ2B block: inactive; G9a inh: inactive

What do the screens show for `CC1=C(C(=O)Nc2ccccc2)C(c2cccnc2)n2nc(SCc3ccccc3F)nc2N1` (stereo unspecified)?
JMJD2A Tudor inh: inactive; HP1b binding inh: inactive; BAZ2B block: inactive; G9a inh: inactive

What do the screens show for `CCC(C)NC(=O)c1c(N)n(/N=C/c2cccnc2)c2nc3ccccc3nc12` (stereo unspecified)?
JMJD2A Tudor inh: inactive; L3MBTL1 inh: inactive; HP1b binding inh: inactive; BAZ2B block: inactive; G9a inh: inactive

How did CC(=O)Nc1c(C)nn(-c2ccccc2)c1N1CCC(C(=O)Nc2cccc(C(F)(F)F)c2)CC1 do in these assays?
JMJD2A Tudor inh: inactive; HP1b binding inh: inactive; BAZ2B block: inactive; G9a inh: inactive

How did O=S(=O)(c1cccc(-c2csc(-c3cccnc3)n2)c1)N1CCCCC1 do in these assays?
JMJD2A Tudor inh: inactive; HP1b binding inh: inactive; BAZ2B block: inactive; G9a inh: inactive[2.33 µM]

How did CC(C)COc1ccc(C(=O)Nc2onc3c2CCCC3)cc1 do in these assays?
JMJD2A Tudor inh: inactive; HP1b binding inh: inactive; BAZ2B block: inactive; G9a inh: inconclusive

Results for Cc1ccc(NC(=O)CN(C)CC(=O)Nc2sc3c(c2C(N)=O)CCC3)cc1 ?
JMJD2A Tudor inh: inactive; HP1b binding inh: inactive; BAZ2B block: inactive; G9a inh: inactive

Results for Cc1ccc2c(c1)C1C=CCC1C(C(=O)NCCCN1CCOCC1)N2 (stereo unspecified) ?
JMJD2A Tudor inh: inconclusive; HP1b binding inh: inactive

How did COc1ccc(N2CCN(C(=O)c3ccccc3N(C)S(=O)(=O)c3ccc(C)cc3)CC2)cc1 do in these assays?
JMJD2A Tudor inh: inconclusive; HP1b binding inh: inactive; BAZ2B block: 39.8µM; G9a inh: inconclusive

What do the screens show for `O=C(NCCSc1c[nH]c2ccccc12)c1ccc(Br)o1`?
JMJD2A Tudor inh: inactive; L3MBTL1 inh: inactive; HP1b binding inh: inactive; BAZ2B block: inactive; G9a inh: 79µM

What do the screens show for `CC1CCc2c(sc(NC(=O)COc3ccccc3C(C)(C)C)c2C#N)C1` (stereo unspecified)?
JMJD2A Tudor inh: inactive; HP1b binding inh: inactive; BAZ2B block: inactive; G9a inh: 10µM

Results for CN1CCN(/N=C/c2ccc(Cl)c(Cl)c2)CC1 ?
JMJD2A Tudor inh: inconclusive; L3MBTL1 inh: inactive; HP1b binding inh: inactive; BAZ2B block: inconclusive; G9a inh: inconclusive

Results for Cc1cc(-c2ccc(S(=O)(=O)Nc3cc(Cl)ccc3C)s2)on1 ?
JMJD2A Tudor inh: inactive; HP1b binding inh: inactive; BAZ2B block: inactive; G9a inh: inactive

What do the screens show for `CCS(=O)(=O)N1CCN(S(=O)(=O)c2ccccc2[N+](=O)[O-])CC1`?
JMJD2A Tudor inh: inactive; L3MBTL1 inh: inactive; HP1b binding inh: inactive; BAZ2B block: inconclusive; G9a inh: inactive

How did COC(=O)c1ccc(COc2ccccc2/C=C/C(=O)c2ccc(OCC(=O)O)cc2)cc1 do in these assays?
JMJD2A Tudor inh: inactive; HP1b binding inh: inactive; BAZ2B block: inconclusive; G9a inh: 50µM

How did CCOC(=O)c1c(C)[nH]c(C)c1S(=O)(=O)N1CCC(C(=O)N2CCN(c3ccc(F)cc3)CC2)CC1 do in these assays?
JMJD2A Tudor inh: inactive; HP1b binding inh: inactive; BAZ2B block: inconclusive; G9a inh: inactive

How did CC(NC(=O)Cc1ccc(NS(=O)(=O)c2cccc(C(F)(F)F)c2)cc1)c1ccccn1 (stereo unspecified) do in these assays?
JMJD2A Tudor inh: inactive; HP1b binding inh: inactive; BAZ2B block: inactive; G9a inh: inactive

Results for O=C(c1cnn2c1NC(c1ccco1)CC2C(F)(F)F)N1CCN(c2cccc(Cl)c2)CC1 (stereo unspecified) ?
JMJD2A Tudor inh: inactive; L3MBTL1 inh: inactive; HP1b binding inh: inactive; BAZ2B block: inconclusive; G9a inh: 10µM

Results for C[C@H](NC(=O)[C@@H]1Cc2ccccc2CN1)C(=O)NC1CCCC1 ?
JMJD2A Tudor inh: inactive; HP1b binding inh: inactive; BAZ2B block: inactive; G9a inh: 79.4µM

How did COc1ccc(NC(=O)Cn2c(=O)n(Cc3ccccc3)c(=O)c3oc4ccccc4c32)cc1Cl do in these assays?
JMJD2A Tudor inh: inactive; HP1b binding inh: inactive; BAZ2B block: inactive; G9a inh: inactive

How did Cc1nc2ccccc2n1Cc1ccccc1 do in these assays?
JMJD2A Tudor inh: inactive; L3MBTL1 inh: inactive; HP1b binding inh: inactive; BAZ2B block: inactive

What do the screens show for `Cc1c(O)c(=O)c2ccccc2n1C`?
JMJD2A Tudor inh: 22µM; L3MBTL1 inh: inactive; HP1b binding inh: inactive; BAZ2B block: inactive; G9a inh: 45µM

How did C=C1CC2C(=O)N(Cc3cc(OC)ccc3OC)C(C(=O)OCC)C1N2C (stereo unspecified) do in these assays?
JMJD2A Tudor inh: inactive; HP1b binding inh: inactive

Results for COc1cccc(C(=O)N2CCN(C(=O)Cc3ccccc3)CC2)c1 ?
JMJD2A Tudor inh: inactive; L3MBTL1 inh: inactive; HP1b binding inh: inactive; BAZ2B block: inactive; G9a inh: inactive

Results for COc1cc(CC(=O)NCC(C)(C)N2CCOCC2)cc(OC)c1OC ?
JMJD2A Tudor inh: inactive; HP1b binding inh: inactive; BAZ2B block: inactive; G9a inh: 50µM

Results for CCOc1ccc(Nc2ccnc3cc(Cl)ccc23)cc1 ?
JMJD2A Tudor inh: inactive; HP1b binding inh: inactive; BAZ2B block: inactive; G9a inh: inactive

What do the screens show for `CC(C)CC[n+]1ccccc1/C=C/c1ccc(N(C)C)cc1`?
JMJD2A Tudor inh: inactive; HP1b binding inh: inactive; BAZ2B block: inactive; G9a inh: 32µM

How did CCCCCCCC/C=C\CCCCCCCC(=O)NCc1ccc(O)c(OC)c1 do in these assays?
G9a inh: inactive

What do the screens show for `CNC(=S)NCCc1cc2c(OC)ccc(OC)c2[nH]c1=O`?
JMJD2A Tudor inh: 18µM; HP1b binding inh: inactive; G9a inh: inconclusive

Results for O=C(CN1CCCC1)Nc1ccc(F)c(Cl)c1 ?
JMJD2A Tudor inh: 22.4µM; HP1b binding inh: inactive; BAZ2B block: inconclusive

How did CSc1ccccc1NC(=O)C1CCCO1 (stereo unspecified) do in these assays?
JMJD2A Tudor inh: inactive; L3MBTL1 inh: inactive; HP1b binding inh: inactive; BAZ2B block: inactive; G9a inh: 15.8µM

What do the screens show for `CS(=O)(=O)c1cccc(C(=O)N(CCc2ccccc2)Cc2cccs2)c1`?
JMJD2A Tudor inh: inactive; HP1b binding inh: inactive; BAZ2B block: inactive; G9a inh: 79µM

What do the screens show for `Cc1ccc(Nc2c3c(nc4nncn24)CCC3)cc1C`?
JMJD2A Tudor inh: inactive; HP1b binding inh: inactive; BAZ2B block: inactive; G9a inh: inactive
